According to the supplement of paper PMC11732987, “Enantioselective OTUD7B fragment discovery through chemoproteomics screening and high-throughput optimisation” (Communications Chemistry, 2025):

Assays:
Experiment in all cases: log2 ratio of Biotin-Ahx-Ub-VS probe labelling (fragment/DMSO); higher = less target engagement (more negative = stronger competition), active = hit call of the paper (q ≤ 0.05, log2 ratio ≤ -1)
Details in all cases: compound concentration: 200 uM; treatment time: 3 h
USP42 = molecular target: T1, USP42 (UniProt Q9H9J4)
T1 sequence (whole entry): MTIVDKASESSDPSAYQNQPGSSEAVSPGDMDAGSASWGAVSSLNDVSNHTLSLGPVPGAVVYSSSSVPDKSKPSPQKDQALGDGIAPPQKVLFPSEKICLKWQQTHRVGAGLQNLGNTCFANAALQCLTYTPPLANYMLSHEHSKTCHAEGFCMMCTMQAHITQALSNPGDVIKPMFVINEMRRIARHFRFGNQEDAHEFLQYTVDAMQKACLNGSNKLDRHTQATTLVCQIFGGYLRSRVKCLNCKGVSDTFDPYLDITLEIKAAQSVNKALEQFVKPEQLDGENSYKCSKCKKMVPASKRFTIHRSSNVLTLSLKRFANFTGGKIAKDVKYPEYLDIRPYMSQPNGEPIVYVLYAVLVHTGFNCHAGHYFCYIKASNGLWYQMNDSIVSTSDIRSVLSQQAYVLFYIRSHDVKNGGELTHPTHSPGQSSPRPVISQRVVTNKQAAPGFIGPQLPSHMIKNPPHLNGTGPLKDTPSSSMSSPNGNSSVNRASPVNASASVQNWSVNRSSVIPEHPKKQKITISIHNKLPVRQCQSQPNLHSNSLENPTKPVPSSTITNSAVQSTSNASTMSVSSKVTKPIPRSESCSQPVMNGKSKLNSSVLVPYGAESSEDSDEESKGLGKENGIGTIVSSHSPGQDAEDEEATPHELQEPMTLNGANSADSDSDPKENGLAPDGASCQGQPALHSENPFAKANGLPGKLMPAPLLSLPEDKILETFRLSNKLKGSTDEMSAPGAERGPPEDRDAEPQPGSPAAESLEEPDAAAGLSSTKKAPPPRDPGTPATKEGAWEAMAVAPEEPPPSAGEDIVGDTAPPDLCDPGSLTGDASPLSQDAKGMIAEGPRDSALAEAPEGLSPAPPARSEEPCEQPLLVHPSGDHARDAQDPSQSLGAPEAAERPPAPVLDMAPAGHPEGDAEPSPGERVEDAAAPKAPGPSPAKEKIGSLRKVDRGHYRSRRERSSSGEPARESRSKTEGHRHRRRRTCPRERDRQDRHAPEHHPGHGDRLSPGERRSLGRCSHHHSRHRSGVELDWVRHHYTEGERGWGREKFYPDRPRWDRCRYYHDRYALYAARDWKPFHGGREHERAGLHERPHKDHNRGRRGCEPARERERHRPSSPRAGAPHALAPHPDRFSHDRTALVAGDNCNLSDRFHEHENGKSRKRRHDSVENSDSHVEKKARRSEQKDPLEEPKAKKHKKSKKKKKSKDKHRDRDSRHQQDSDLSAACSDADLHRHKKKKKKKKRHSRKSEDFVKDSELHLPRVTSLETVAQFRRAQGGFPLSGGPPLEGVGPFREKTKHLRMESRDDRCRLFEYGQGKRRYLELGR
Summary of the method: (§1)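 HEK293T lysate in Tris/CHAPS/IGEPAL buffer with protease inhibitors (495 µg per sample) was given fragment at 200 µM or vehicle for 3 h, in triplicate. It then received Biotin-Ahx-Ub-VS at 0.5 µM final for 1 h. Labelled DUBs were NeutrAvidin-enriched, digested with LysC and trypsin, and run by diaPASEF LC-MS/MS. Values are average log2 fragment/vehicle ratios by unpaired t-test on global-median-normalised Spectronaut quantities of proteins with ≥2 unique peptides.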

USP46 = USP46 (UniProt P62068)
Chain of USP46 (P62068 whole entry): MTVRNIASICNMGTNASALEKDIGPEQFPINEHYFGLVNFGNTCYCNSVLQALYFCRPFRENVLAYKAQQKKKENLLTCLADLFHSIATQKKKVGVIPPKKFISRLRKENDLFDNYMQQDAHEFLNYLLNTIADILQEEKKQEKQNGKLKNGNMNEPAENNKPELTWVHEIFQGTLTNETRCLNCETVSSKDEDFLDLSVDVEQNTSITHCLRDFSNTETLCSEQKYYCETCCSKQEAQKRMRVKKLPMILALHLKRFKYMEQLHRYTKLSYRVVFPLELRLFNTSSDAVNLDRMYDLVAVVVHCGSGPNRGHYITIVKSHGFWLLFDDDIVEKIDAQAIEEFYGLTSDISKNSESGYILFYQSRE
Summary of the method: as §1

USP47 = molecular target: T2, USP47 (UniProt Q96K76)
T2 sequence (whole entry): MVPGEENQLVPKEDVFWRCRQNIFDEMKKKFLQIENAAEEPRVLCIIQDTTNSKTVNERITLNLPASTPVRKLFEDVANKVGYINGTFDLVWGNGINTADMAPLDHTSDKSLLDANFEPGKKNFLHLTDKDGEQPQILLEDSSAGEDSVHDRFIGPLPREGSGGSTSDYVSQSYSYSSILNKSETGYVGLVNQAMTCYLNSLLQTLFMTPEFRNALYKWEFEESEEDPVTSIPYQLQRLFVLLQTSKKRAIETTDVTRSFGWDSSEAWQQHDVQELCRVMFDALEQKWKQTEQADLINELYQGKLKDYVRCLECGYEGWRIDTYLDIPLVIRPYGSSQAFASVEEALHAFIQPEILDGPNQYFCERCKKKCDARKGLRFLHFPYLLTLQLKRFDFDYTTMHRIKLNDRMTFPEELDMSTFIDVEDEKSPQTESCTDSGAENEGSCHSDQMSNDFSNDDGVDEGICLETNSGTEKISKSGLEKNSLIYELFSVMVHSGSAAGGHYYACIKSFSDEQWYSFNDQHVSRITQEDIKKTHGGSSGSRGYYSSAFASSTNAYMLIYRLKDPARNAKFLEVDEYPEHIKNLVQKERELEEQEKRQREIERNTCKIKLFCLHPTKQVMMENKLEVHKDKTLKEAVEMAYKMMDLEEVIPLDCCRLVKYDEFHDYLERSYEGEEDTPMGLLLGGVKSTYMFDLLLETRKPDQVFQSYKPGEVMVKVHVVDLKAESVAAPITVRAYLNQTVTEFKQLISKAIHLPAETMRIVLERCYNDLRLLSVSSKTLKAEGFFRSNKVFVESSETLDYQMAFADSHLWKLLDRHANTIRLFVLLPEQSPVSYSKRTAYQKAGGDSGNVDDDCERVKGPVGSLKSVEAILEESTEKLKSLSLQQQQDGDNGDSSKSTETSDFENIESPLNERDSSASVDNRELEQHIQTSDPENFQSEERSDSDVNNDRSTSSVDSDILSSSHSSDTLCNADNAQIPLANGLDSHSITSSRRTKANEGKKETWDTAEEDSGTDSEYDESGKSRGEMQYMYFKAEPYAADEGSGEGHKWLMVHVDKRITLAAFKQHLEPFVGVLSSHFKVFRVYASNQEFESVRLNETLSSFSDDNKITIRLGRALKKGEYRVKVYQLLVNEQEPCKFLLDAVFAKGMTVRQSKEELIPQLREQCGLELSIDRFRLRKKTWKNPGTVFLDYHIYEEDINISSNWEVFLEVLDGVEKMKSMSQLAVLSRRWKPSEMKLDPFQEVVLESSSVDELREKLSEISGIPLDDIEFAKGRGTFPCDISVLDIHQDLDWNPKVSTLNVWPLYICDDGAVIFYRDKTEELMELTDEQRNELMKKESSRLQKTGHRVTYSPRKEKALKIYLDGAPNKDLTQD
Summary of the method: as §1

USP48 = molecular target: T3, USP48 (UniProt Q86UV5)
T3 sequence (whole entry): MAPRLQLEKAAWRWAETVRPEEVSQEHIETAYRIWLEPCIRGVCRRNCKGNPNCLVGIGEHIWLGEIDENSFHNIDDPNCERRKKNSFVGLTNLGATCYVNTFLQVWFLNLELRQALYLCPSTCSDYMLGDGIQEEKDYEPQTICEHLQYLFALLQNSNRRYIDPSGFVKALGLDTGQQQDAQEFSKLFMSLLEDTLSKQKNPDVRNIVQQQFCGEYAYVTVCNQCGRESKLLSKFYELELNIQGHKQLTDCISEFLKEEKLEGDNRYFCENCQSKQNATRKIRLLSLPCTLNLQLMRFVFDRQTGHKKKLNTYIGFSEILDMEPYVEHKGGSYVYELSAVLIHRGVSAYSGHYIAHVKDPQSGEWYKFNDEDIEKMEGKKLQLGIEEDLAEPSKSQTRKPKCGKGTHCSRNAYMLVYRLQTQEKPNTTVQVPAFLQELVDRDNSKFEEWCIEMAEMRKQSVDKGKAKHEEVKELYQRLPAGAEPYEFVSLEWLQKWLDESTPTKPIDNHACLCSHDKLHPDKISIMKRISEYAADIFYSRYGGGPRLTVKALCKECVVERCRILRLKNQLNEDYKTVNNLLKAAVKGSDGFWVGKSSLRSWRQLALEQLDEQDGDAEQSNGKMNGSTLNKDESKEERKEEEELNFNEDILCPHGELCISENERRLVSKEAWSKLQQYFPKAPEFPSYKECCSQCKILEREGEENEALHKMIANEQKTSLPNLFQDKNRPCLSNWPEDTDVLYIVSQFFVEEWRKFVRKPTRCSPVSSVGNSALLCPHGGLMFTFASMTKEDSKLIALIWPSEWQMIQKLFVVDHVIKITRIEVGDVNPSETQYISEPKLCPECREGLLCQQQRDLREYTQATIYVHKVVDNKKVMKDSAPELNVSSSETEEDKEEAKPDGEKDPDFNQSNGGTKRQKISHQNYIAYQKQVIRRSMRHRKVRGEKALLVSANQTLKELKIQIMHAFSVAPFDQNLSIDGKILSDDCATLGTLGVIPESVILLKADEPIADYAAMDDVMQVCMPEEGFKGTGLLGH
Summary of the method: as §1

USP5 = molecular target: T4, USP5 (UniProt P45974)
T4 sequence (whole entry): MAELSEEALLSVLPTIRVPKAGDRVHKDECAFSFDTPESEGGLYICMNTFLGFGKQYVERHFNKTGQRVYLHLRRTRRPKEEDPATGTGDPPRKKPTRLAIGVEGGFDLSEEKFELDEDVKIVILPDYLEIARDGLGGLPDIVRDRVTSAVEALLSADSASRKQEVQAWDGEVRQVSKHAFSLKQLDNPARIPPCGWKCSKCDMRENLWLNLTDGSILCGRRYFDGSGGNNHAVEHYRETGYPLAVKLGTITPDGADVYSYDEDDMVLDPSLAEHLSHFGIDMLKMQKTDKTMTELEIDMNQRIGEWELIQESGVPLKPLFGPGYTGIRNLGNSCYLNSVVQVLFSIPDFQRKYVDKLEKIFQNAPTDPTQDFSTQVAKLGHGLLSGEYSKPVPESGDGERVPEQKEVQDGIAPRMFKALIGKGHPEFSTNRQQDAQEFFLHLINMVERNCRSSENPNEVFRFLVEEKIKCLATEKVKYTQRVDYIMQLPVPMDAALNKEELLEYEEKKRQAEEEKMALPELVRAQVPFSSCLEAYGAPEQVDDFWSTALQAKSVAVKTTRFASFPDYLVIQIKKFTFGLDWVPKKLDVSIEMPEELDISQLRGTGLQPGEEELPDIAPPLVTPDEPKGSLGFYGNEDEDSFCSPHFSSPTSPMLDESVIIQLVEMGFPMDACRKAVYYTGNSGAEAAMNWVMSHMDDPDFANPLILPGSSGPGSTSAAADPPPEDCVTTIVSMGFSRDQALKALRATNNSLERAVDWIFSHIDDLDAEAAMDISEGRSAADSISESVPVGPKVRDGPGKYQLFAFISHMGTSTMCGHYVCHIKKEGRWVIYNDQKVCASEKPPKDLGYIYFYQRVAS
Summary of the method: as §1

USP54 = USP54 (UniProt Q70EL1)
Chain of USP54 (Q70EL1 whole entry): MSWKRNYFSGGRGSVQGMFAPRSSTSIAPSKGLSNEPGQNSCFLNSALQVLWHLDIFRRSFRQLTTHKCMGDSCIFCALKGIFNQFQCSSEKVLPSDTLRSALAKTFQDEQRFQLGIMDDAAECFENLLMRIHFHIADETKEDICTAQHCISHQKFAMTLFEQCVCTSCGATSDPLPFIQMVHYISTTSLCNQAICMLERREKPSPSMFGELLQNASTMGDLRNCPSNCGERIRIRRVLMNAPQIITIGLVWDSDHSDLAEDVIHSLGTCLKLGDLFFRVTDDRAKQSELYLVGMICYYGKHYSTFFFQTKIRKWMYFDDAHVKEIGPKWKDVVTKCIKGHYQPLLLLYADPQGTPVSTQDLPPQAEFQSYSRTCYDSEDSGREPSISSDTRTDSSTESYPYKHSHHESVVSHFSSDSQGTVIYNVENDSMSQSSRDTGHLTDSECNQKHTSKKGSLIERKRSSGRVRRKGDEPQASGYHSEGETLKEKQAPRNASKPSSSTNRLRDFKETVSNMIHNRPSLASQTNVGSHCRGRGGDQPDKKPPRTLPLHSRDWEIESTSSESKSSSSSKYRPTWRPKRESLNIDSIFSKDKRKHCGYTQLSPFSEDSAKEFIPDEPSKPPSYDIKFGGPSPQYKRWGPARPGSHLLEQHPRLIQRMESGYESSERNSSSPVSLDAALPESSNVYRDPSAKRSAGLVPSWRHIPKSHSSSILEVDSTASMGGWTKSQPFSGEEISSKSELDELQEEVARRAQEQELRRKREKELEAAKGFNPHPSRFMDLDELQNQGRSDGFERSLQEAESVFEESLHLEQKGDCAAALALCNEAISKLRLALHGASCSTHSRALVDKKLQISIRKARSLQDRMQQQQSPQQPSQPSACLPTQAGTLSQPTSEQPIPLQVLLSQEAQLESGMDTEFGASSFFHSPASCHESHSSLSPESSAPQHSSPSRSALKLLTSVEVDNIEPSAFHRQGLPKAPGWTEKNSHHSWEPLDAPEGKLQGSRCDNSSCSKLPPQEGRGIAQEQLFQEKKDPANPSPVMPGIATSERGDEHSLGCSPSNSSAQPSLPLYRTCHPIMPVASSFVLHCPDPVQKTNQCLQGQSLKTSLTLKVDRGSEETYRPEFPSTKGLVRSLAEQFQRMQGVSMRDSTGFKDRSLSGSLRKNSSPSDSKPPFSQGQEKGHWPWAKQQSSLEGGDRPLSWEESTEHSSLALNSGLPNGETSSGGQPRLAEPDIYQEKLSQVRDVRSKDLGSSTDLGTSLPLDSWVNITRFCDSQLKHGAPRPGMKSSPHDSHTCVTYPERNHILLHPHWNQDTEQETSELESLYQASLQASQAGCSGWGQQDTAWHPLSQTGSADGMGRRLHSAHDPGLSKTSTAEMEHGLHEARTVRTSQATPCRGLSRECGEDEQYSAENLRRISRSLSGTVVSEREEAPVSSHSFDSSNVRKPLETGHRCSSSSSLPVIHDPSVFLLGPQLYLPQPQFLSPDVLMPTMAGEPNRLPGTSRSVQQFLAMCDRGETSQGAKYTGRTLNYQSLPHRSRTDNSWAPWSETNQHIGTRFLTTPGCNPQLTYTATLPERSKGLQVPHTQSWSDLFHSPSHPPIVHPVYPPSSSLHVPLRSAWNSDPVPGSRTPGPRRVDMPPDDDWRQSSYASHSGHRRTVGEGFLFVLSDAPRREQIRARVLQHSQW
Summary of the method: as §1

USP7 = USP7 (UniProt Q93009)
Chain of USP7 (Q93009 whole entry, looked up): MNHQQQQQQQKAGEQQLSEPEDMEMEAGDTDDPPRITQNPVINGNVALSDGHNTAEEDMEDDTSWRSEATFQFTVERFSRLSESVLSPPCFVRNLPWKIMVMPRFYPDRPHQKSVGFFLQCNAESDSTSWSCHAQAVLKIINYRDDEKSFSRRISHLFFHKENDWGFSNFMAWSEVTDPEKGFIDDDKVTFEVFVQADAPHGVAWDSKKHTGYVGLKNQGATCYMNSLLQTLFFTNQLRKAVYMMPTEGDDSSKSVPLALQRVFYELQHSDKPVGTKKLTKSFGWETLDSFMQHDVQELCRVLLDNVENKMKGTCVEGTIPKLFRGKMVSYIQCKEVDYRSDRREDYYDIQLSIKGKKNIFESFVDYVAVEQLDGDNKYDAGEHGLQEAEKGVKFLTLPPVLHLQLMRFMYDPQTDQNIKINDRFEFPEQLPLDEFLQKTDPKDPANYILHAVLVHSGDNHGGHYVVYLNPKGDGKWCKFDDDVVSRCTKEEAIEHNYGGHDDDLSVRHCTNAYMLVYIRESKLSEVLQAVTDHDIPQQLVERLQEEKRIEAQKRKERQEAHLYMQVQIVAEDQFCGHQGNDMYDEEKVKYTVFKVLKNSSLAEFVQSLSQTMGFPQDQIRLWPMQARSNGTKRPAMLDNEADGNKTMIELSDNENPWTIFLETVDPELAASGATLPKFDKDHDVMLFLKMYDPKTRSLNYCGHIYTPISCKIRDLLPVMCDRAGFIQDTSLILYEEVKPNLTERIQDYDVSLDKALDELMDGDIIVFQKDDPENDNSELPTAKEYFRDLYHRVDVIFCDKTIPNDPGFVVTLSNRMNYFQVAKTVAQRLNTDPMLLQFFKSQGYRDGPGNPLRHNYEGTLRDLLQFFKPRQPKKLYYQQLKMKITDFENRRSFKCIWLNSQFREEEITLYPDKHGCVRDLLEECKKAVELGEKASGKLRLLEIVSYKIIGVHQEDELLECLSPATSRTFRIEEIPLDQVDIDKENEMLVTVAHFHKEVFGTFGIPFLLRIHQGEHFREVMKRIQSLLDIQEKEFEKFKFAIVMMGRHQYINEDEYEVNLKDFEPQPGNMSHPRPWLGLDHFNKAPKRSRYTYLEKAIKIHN
Summary of the method: as §1

USP8 = molecular target: T5, USP8 (UniProt P40818)
T5 sequence (whole entry): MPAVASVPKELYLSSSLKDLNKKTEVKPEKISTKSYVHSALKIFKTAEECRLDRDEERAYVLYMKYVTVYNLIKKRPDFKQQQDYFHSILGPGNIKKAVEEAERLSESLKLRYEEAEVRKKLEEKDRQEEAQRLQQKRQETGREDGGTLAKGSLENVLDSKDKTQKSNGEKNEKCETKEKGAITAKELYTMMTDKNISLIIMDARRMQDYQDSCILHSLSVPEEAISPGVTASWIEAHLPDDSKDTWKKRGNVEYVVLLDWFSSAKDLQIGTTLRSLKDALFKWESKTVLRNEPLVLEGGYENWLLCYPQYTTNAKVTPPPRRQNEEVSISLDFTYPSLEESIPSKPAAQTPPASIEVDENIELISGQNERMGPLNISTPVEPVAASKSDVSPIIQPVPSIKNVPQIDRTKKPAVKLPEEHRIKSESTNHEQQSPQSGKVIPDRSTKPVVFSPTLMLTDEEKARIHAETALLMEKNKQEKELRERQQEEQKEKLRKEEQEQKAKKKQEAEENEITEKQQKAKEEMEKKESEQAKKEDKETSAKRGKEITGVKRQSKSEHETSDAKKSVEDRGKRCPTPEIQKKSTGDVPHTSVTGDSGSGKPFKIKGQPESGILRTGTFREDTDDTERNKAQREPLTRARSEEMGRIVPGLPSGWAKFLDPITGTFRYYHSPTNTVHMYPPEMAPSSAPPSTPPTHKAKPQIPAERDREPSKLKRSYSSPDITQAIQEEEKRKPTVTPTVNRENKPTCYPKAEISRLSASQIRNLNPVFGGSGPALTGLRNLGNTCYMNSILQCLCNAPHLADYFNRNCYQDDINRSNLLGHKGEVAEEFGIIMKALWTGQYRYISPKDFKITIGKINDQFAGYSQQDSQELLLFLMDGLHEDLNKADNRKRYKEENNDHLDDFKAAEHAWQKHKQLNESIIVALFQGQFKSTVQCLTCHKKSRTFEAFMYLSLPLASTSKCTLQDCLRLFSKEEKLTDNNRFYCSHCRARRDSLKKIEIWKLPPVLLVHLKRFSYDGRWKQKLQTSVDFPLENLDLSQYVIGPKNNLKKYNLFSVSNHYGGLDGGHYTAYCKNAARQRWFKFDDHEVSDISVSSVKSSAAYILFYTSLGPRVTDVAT
Summary of the method: as §1

Measured: log2 ratio of Biotin-Ahx-Ub-VS probe labelling

O=C(CCl)N1CC=C(c2c[nH]c3ccccc23)CC1
inactive: USP42 0.0977 | USP47 0.0399 | USP48 -0.728 | USP5 -0.577 | USP54 0.155 | USP8 -0.785
active: USP46 -1.44 | USP7 -1.53
